This note sets out measurements from PubChem BioAssay AID1851 (National Center for Advancing Translational Sciences (NCATS), 2009).

Among all 16,000 compounds or so, about 5,800 (36%) were called active. Another 23% or so got no clear call; they are omitted. The call rests on the fitted dose curve; in most records, active means well fitted curve in the direction sought with a large enough effect; inconclusive means small, poorly fitted or top-dose-only effect, or effect the other way; inactive means no such curve, though single readings can be large or run the other way. The list shows a part of the results.
On the % scale 0 is the no-effect control and ±100 the full control effect.

For this assay, the target named is Cytochrome P450 2C19 (Homo sapiens) (UniProt P33261). In words: Cytochrome panel assay with activity outcomes. The following applies: recombinant CYP, pro-luciferin dealkylation, luminescence, p450-cyp2c19; series mostly up to 57.1 µM; activity, negative = inhibition: at the top concentration.
Sequence of Cytochrome P450 2C19 (Homo sapiens) (P33261 whole entry, looked up): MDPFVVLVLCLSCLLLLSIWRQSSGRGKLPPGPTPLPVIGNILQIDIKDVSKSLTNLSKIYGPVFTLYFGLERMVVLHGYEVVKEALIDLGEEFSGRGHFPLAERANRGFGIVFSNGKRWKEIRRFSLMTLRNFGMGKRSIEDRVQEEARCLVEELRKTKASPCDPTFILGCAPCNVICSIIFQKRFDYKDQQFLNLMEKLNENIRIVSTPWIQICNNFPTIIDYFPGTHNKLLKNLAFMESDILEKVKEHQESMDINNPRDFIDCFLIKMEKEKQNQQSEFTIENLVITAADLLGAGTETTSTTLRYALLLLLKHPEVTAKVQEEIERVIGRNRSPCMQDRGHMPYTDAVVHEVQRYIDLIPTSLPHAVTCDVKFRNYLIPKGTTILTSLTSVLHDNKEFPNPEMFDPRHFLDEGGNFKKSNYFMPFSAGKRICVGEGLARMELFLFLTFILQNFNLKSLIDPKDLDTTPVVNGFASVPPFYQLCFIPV
Regarding `Cc1cccc(Oc2ncnc3onc(C)c23)c1C`, the AC50 is 5.01 µM (active). As for `CCC[C@H]1C(=O)N2C(N(C)C)=Nc3ccc(C)cc3N2C1=O`, the “activity, negative = inhibition” value is -39.6% [at 25.6 µM] (inactive). On to `COc1cccc(OCCCOc2ccccc2C(C)C)c1`, for which the AC50 is 3.16 µM (active). Consider `COc1ccccc1N1CCN(CCN2C(=O)CC3(CCCC3)CC2=O)CC1`, for which the AC50 result was “inactive”. Take `Cc1cc(C)n(-c2nc(NCC(C)O)c3c4c(sc3n2)COC(C)(C)C4)n1` (stereo not drawn): the “activity, negative = inhibition” value was -19.4% (inactive). Take `Fc1cccc(/C=N\N=C/c2cccc(F)c2)c1`: the “activity, negative = inhibition” value is -17.4% (inactive). For the compound `CCOc1ccc(OCc2ccc(C(=O)NCc3cccnc3)o2)cc1`, the half-maximal activity concentration (AC50) was 22.4 µM (active). Regarding `Oc1oc(-c2ccccc2)nc1C=Nc1ccccc1`, the AC50 is 3.98 µM (active). Turning to `O=C(NC(=S)Nc1cccc(Cl)c1N1CCCCC1)c1cccs1`, the half-maximal activity concentration (AC50) was 2.51 µM (active). Regarding `Cc1oc(-c2ccccc2F)nc1CSCC(=O)NCc1ccc2c(c1)OCO2`, the AC50 was 1.78 µM (active). Consider `CCc1ccc(N/C(SCc2ccccc2C)=C(/C#N)C(=O)NCc2ccco2)cc1`, for which the AC50 is 2.82 µM (active). As to `COc1ccc(CCn2c(C)cc(C(=O)CSc3nc(N)cc(=O)[nH]3)c2C)cc1`, the concentration at half-maximal activity (AC50) was 3.55 µM (active). `Clc1cccc(Oc2cnc3ccccc3n2)c1`: the AC50 is 3.55 µM (active).

Turning to `Cc1[nH]nc(Nc2ccccc2)c1[N+](=O)[O-]`, the concentration at half-maximal activity (AC50) was 14.1 µM (active). With `CCOC(=O)c1ccccc1N/C=C1\CCCCC1=O`, the concentration at half-maximal activity (AC50) is 22.4 µM (active). Take `COc1ccc(-c2nc3cnc(N4CCNCC4)nc3n(C)c2=O)cc1`: the “activity, negative = inhibition” value is -36.3% (inactive). `CCNC(=S)NNC(=O)c1cc(C2CC2)nc2ccccc12`: the concentration at half-maximal activity (AC50) was 28.2 µM (active). Regarding `Cc1ccc(OC(=O)c2ccc(N3CCOCC3)c([N+](=O)[O-])c2)cc1`, the AC50 is 20 µM (active).

As to `CC(=O)N1CCC[C@@]2(CCN(Cc3nccs3)C2)C1`, the “activity, negative = inhibition” value was -16.1% (inactive). `CCCNC(=O)CSc1nc(-c2cccs2)cc(C(F)(F)F)n1`: the AC50 was 0.562 µM (active).

For `CC(CO)(CO)Nc1ncnc2ccccc12`, the activity, negative = inhibition is 1.8% [at 11.4 µM] (inactive). Still for that read-out and setting: the result for `Cc1ccc(S(=O)(=O)N[C@H]2COC(=O)C/C=C\[C@@H](C)[C@H](NS(=O)(=O)c3ccc(C)cc3)COC(=O)C/C=C\[C@H]2C)cc1` reads 30.4% [at 11.4 µM] (inactive).

Regarding `CCOC(=O)c1cc(-c2ccccc2)sc1NC(=O)c1ccc(OC)cc1`, the AC50 was 7.94 µM (active). In the case of `Cn1c(=N)c(S(=O)(=O)c2ccc(F)cc2)cc2c(=O)n3ccccc3nc21`, the AC50 was 11.2 µM (active). `CS(=O)(=O)N(Cc1cc2ccccc2[nH]c1=O)C1CCCCC1`: the AC50 was 15.8 µM (active). As for `c1ccc2c(CN3CCN(Cc4c[nH]c5ccccc45)CC3)c[nH]c2c1`, the “activity, negative = inhibition” value is 1.09% [at 11.4 µM] (inactive).

On to `CN(C)CCN1C(=O)C(O)=C(C(=O)c2cc3ccccc3o2)C1c1ccccn1` (stereo not drawn), for which the “activity, negative = inhibition” value was -7.42% (inactive).

Take `CN(CC[C@@H](Oc1ccc(-c2ccccc2)cc1)c1ccc(F)cc1)CC(=O)O`: the concentration at half-maximal activity (AC50) is 6.31 µM (active). Regarding `Cc1ccc(C)c(NC(=O)NCc2ccc(Cl)cc2)c1`, the half-maximal activity concentration (AC50) was 1.58 µM (active).

Take `COCCn1c(=O)c(-c2ccccc2)nc2cnc(Nc3cccc(OC)c3)nc21`: the “activity, negative = inhibition” value was -19% (inactive). With `Clc1ccc(/C=N/c2c(-c3ccc(Cl)cc3)nc3n2CCS3)cc1`, the AC50 is 14.1 µM (active). On to `CCC(C)Nc1c([N+](=O)[O-])cc(C)cc1[N+](=O)[O-]` (stereo not drawn), for which the concentration at half-maximal activity (AC50) is 7.94 µM (active). Consider `Cc1ccc2c(c1)N(CC(=O)NC1CCC(C)CC1)C(=O)CO2` (stereo not drawn), for which the AC50 was 2.82 µM (active). In the case of `Cc1noc(C)c1-c1ccc2ncnc(NCCN3CCOCC3)c2c1`, the “activity, negative = inhibition” value was -20.8% (inactive).

`Cc1cccc(CNc2ncnc3ccc(-c4cccc(C#N)c4)cc23)c1`: the “activity, negative = inhibition” value is -42.8% (inactive). For the compound `CC(=O)Nc1cc(S(=O)(=O)Nc2ccccc2)c(C)cc1C`, the AC50 was 25.1 µM (active). On to `O=c1oc2cc(N=Cc3ccc4c(c3)OCO4)ccc2c2ccccc12`, for which the activity, negative = inhibition is -3.38% [at 11.4 µM] (inactive). Regarding `O=S(=O)(c1ccccc1)N1CCN(c2cc(-c3ccccc3)nc3ncnn23)CC1`, the AC50 is 11.2 µM (active).

Regarding `COc1cc(OC)c(OC)cc1C=NCC1(c2ccccc2)CCCC1`, the “activity, negative = inhibition” value was -3.79% (inactive). On to `CC(C)c1ccc(CNc2cc(N3CCCC3)ccc2[N+](=O)[O-])cc1`, for which the AC50 was 1.78 µM (active). As to `CN1CCN(c2ncc3nc(-c4cccc(C#N)c4)c(=O)n(C)c3n2)CC1`, the AC50 entry was “inactive”. Consider `COCC(=O)N/N=C/c1ccc(Sc2nc3ccccc3s2)o1`, for which the AC50 is 14.1 µM (active). On to `COc1ccc2cc3[n+](cc2c1OC)CCc1cc2c(cc1-3)OCO2`, for which the activity, negative = inhibition was -19.4% [at 25.6 µM] (inactive). As to `CC(=O)N1CCC2(CCCN(C(c3ccccc3)c3ccccc3)C2)CC1`, the AC50 was 15.8 µM (active). Regarding `COc1ccc(NC(=O)C2CCN(C(=O)c3cccs3)CC2)c(OC)c1`, the “activity, negative = inhibition” value was -6.18% (inactive).

Consider `Cc1cnc(NC(=O)CCCc2nc3ccccc3s2)s1`, for which the AC50 is 7.94 µM (active). With `CC(=O)N1CCC[C@@]2(CCN(Cc3ccccc3)C2)C1`, the “activity, negative = inhibition” value is 6.21% (inactive). Still for that read-out and setting: the result for `N#CCCn1c(=O)c(-c2cccc(C#N)c2)nc2cnc(Oc3ccccc3)nc21` reads -18.6% (inactive).
